Exocytosis inh: blocks lytic granule exocytosis. TALL-104 LAMP-1 surface exposure, flow cytometry; cells stimulated with thapsigargin and PMA. inhibition, % at 10 µM. 360,000 compounds, 0.66% hits;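 active = inhibition above about 55%, limit read from the data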
PG9 Ab binder: PG9 antibody binding by small molecule; TR-FRET gp120-PG9 antibody binding; inhibition, % at 6.7 µM; 360,000 compounds, 0.43% hits; in the data active = inhibition above about 8.5%
NR1D1 modulator: modulates human Rev-erb alpha binding to DNA; Rev-erbα–FITC-DNA binding, fluorescence polarization, 90 min; activity, % at 10 µM; 370,000 compounds, 0.79% hits;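 active = activity above about 14%, limit read from the data; passing the limit was not always enough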;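 also: 0% = DMSO wells with 35 nM protein and 100% = DMSO wells with 750 nM protein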
VLA-4 inh: inhibition in a human VLA-4 binding assay; inhibition, % (about 7 µM as worked out from the volumes in the protocol); 330,000 compounds, 0.2% hits; VLA-4 expressing cells, ligand binding flow cytometry; in the data active = inhibition above about 50%
ABCB6 inh 2: blocks the human ABCB6 transporter; Q9NP58; K562-ABCB6 porphyrin accumulation, flow cytometry, 1 h; stronger effect = lower value; fluorescence ratio to DMSO, % at 10 µM; 360,000 compounds, 0.19% hits; AID 602162;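 active = fluorescence ratio to DMSO below 75%, the collection mean minus 3 SD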;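 also: signal is porphyrin accumulated inside mitochondria; 100% equals median channel fluorescence of DMSO control wells; lower ratio means ABCB6 inhibition with less porphyrin fluorescence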
Target sequence (Q9NP58 whole entry, looked up): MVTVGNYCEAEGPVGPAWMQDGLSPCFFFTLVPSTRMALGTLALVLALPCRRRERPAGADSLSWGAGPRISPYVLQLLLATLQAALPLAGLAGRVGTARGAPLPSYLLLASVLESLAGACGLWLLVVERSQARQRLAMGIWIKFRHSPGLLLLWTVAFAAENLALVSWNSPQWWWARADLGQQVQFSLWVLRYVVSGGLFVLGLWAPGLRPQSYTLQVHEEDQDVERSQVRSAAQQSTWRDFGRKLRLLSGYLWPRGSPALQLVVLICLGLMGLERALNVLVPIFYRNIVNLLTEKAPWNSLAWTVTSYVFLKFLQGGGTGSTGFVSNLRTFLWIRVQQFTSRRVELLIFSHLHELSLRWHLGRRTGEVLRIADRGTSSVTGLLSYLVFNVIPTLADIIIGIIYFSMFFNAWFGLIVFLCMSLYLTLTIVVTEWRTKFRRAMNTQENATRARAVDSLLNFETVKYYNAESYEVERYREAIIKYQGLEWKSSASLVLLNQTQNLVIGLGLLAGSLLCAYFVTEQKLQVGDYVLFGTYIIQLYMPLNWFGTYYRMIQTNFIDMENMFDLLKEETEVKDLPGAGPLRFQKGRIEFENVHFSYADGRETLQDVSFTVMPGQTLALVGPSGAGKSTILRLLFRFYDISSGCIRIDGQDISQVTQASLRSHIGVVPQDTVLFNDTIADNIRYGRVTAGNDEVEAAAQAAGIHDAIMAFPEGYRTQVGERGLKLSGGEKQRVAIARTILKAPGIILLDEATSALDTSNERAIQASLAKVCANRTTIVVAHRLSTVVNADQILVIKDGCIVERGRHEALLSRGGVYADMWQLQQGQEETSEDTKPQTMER
PG9 binder conf: PG9 antibody binding, confirmed. shares compounds with PG9 Ab binder. TR-FRET PG9 antibody binding, biochemical. inhibition, % at 6.7 µM. 1,500 compounds, 90% hits. AID 651571; in the data active = inhibition above about 9%
PGV04 counter: PGV04 control antibody binding, counter-screen; shares compounds with PG9 Ab binder; inhibition, % at 6.7 µM; 1,500 compounds, 95% hits; TR-FRET PGV04 antibody-gp120 binding, biochemical; AID 651604; in the data active = inhibition above about 9.5%
PG9 binder DR: small molecules binding HIV-1 gp120 antibody PG9 | shares compounds with PG9 Ab binder | TR-FRET PG9 antibody-gp120 binding inhibition | IC50, µM | 95 tested, under 10 active | AID 651848; in the data active = IC50 below about 10 µM
PGV04 binding DR: counter-screen for PG9 binders: binding to control antibody PGV04; TR-FRET binding to control antibody PGV04; 95 compounds, 20% hits; shares compounds with PG9 Ab binder; IC50, µM
PG126 DR counter: counter-screen for PG9 binders: binding to control antibody PG126; shares compounds with PG9 Ab binder; TR-FRET binding to antibody PG126, counterscreen; IC50, µM; 95 compounds, 20% hits; AID 651939
Active calls of the source: *. An excerpt weighted towards active compounds, which were near 2% of everything screened. Rule as the data show it, unless noted: active = IC50 below about 9 µM; inactive = the rest.

`CCOCC(=O)NC(=O)N1C[C@H]2CON(C)[C@H]2C[C@H]1c1ccc(OC)cc1` gave NR1D1 modulator -2.
For O=C1N/C(=N\c2ccccn2)SC1Cc1ccc(Cl)cc1 (stereo not drawn) the results were Exocytosis inh 8, PG9 Ab binder 9.3*, NR1D1 modulator 13, VLA-4 inh 14, ABCB6 inh 2 96, PG9 binder conf 17* and PGV04 counter 29*.
Screening CS(=O)(=O)c1ccc2nc(NC(=O)Nc3ccccc3F)sc2c1 returned Exocytosis inh -17, PG9 Ab binder 33*, NR1D1 modulator 23, VLA-4 inh 7, ABCB6 inh 2 99, PG9 binder conf 27* and PGV04 counter 46*.
`CCN(C(=O)[C@@H](C)[C@@H](O)c1ccc(C(C)=O)cc1)c1ccccc1` gave NR1D1 modulator -1.
Screening O=C(Nc1ncc(Cc2ccc(SC(F)F)cc2)s1)c1ccc(OC(F)F)cc1 returned Exocytosis inh 1, PG9 Ab binder 22*, NR1D1 modulator 14, VLA-4 inh -9, ABCB6 inh 2 94, PG9 binder conf 12* and PGV04 counter 18*.
`COC(=O)C1=C(C)N(Cc2ccccc2C(F)(F)F)C(=NCc2ccc(OC)cc2)NC1c1cccc(F)c1` (stereo not drawn) gave PG9 Ab binder -1 and NR1D1 modulator -2.
Screening CCn1c(=S)[nH]c2c(c1=O)C(C)(C)Cc1ccccc1-2 returned Exocytosis inh 2, PG9 Ab binder 24*, NR1D1 modulator -4, ABCB6 inh 2 94, PG9 binder conf 14*, PGV04 counter 12*, PG9 binder DR >67, PGV04 binding DR inactive and PG126 DR counter inactive.
For COCCN1CCC(CNCc2cn[nH]c2-c2ccc(C)c(C)c2)C1 (stereo not drawn) the results were Exocytosis inh 2, PG9 Ab binder -1, NR1D1 modulator 7, VLA-4 inh 4 and ABCB6 inh 2 99.
For CC(C)(C)CNC(=O)c1cc2c(Br)ccc(Br)c2nc1N the results were Exocytosis inh 13, PG9 Ab binder 10.0*, NR1D1 modulator 11, ABCB6 inh 2 101, PG9 binder conf 7 and PGV04 counter 14*.
Screening O=C1N/C(=N/c2ccccn2)SC1Cc1ccccc1 (stereo not drawn) returned Exocytosis inh 1, PG9 Ab binder 1, NR1D1 modulator 4, VLA-4 inh -6 and ABCB6 inh 2 98.
Screening CCC(=O)Nc1ccc2c(c1)C(=O)N(C)[C@@H]1CC[C@@H](CC(=O)NCCN3CCCCC3)O[C@H]1CO2 returned NR1D1 modulator 5.
`Cn1c2ccccc2c(=O)c2cc(C#Cc3ccccn3)ccc21` gave Exocytosis inh 3, PG9 Ab binder 1, NR1D1 modulator 0, VLA-4 inh -14 and ABCB6 inh 2 99.
`COC(=O)C1CN(Cc2cn(Cc3ccccc3)nn2)CCS(=O)(=O)N1Cc1ccc(C)cc1` (stereo not drawn) gave NR1D1 modulator 0.
`Cn1c2ccccc2c(=O)c2ccc(C#Cc3ccccn3)cc21` gave PG9 Ab binder 50*, NR1D1 modulator -10, VLA-4 inh 17, PG9 binder conf 57* and PGV04 counter 79*.
Screening COc1cccc(Nc2nc3cc(OC)ccc3cc2C#N)c1 returned Exocytosis inh -2, PG9 Ab binder 13*, NR1D1 modulator 24, VLA-4 inh -11, ABCB6 inh 2 95, PG9 binder conf 24* and PGV04 counter 25*.
For CC(=O)c1nn(-c2cccc(Br)c2)cc1C(=O)c1ccccc1 the results were Exocytosis inh 7, PG9 Ab binder 13*, NR1D1 modulator 0, VLA-4 inh -43, ABCB6 inh 2 87, PG9 binder conf 20* and PGV04 counter 25*.
CCC1(C)Cc2ccccc2-c2[nH]c(=S)[nH]c(=O)c21 (stereo not drawn) was read as Exocytosis inh -5, PG9 Ab binder 32*, NR1D1 modulator -1, VLA-4 inh 6, ABCB6 inh 2 92, PG9 binder conf 6 and PGV04 counter 8.
Screening O=C(c1cc(F)ccc1F)N1CCCC(c2nc(-c3cccs3)no2)C1 (stereo not drawn) returned NR1D1 modulator 5.
CCn1cnc2sc(C(=O)Nc3ccccc3OC)c(C)c2c1=O was read as Exocytosis inh 1, PG9 Ab binder 53*, NR1D1 modulator 3, VLA-4 inh -5, ABCB6 inh 2 95, PG9 binder conf 46* and PGV04 counter 65*.
For CC(C)Nc1ncnc2ccc(Br)cc12 the results were Exocytosis inh 3, PG9 Ab binder -1, NR1D1 modulator -4, VLA-4 inh 12 and ABCB6 inh 2 94.
Cc1ccc2c(n1)sc1c(N)ncnc12 was read as Exocytosis inh 4, PG9 Ab binder 24*, NR1D1 modulator -2, VLA-4 inh -4, ABCB6 inh 2 93, PG9 binder conf 22* and PGV04 counter 32*.
`COc1ccc(Br)cc1C(=O)Nc1ccc(C(=O)NCC(C)C)cc1` gave Exocytosis inh 6, PG9 Ab binder 1, NR1D1 modulator -2, VLA-4 inh 19 and ABCB6 inh 2 105.
Screening COC(=O)[C@]12C[C@H](CC(=O)NCCCN3CCCC3=O)C(=O)N(Cc3cccc4ccccc34)C1=C[C@H](COCc1ccccc1)O[C@@H]2C returned NR1D1 modulator -6.
CC1(C)Cc2ccccc2-c2c1c(=O)n(Cc1ccccc1)c1nnnn21 was read as Exocytosis inh -2, PG9 Ab binder -1, NR1D1 modulator 1, VLA-4 inh -12 and ABCB6 inh 2 98.
`Cn1c(=S)[nH]c2c(c1=O)C(C)(C)Cc1ccccc1-2` gave Exocytosis inh -4, PG9 Ab binder 17*, NR1D1 modulator -5, VLA-4 inh 7, ABCB6 inh 2 97, PG9 binder conf 11* and PGV04 counter 11*.
`CC(=O)c1nn(-c2ccccc2)cc1C(=O)c1cccc(Br)c1` gave Exocytosis inh -6, PG9 Ab binder 0, NR1D1 modulator -2, VLA-4 inh 1 and ABCB6 inh 2 100.
For COc1ccc(CN2C/C(=C/c3ccccc3)N3C(=O)C[C@@H](c4ccc5ccccc5c4)N=C23)c(OC)c1 the results were NR1D1 modulator -2.

Bioassay records from PubChem.
